Compound activity (PubChem)
MCF10A rerep: A quantitative high throughput screen for small molecules that induce DNA re-replication in MCF 10a normal breast cells | MCF 10A DNA re-replication, Hoechst nuclear intensity, 48 h | Potency, µM (titrated, usually from 46.1 µM), for the others: top-dose activity, positive = re-replication, most hits filed as activators | 350,000 tested, 2.9% active; further: potency means the concentration at half of the fitted maximal effect; % of control where 0% means no effect; nearly all actives have a fitted effect of over 50% in size
IL1B secr inh: qHTS for Inhibitors of Inflammasome Signaling: IL-1-beta AlphaLISA Primary Screen; THP-1 LPS/ATP IL-1B secretion, AlphaLISA, 16 h; stronger effect = lower value; activity change, % at 57.5 µM; 360,000 tested, 4.7% active; in the data active means activity change below about -50%; inconclusive means mostly about -30% to -49%; further: on the % scale 0 is the no-effect control and ±100 the full control effect
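Secreted IL-1B measured by AlphaLISA bead assay after 16 h compound exposure of THP-1 cells; compounds (final up to 57.5 uM) added 1 h before LPS (250 ng/mL) and ATP (1.25 mM) stimulation; lower signal means less secretion.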
SW480 rerep: A quantitative high throughput screen for small molecules that induce DNA re-replication in SW480 colon adenocarcinoma cells; SW480 DNA re-replication, Hoechst DNA content imaging, 48 h; Potency, µM (doses to about 46.1 µM), for the others: at the highest dose re-replication activation, hits mostly activators; 340,000 tested, 1.8% active; further: potency means the concentration at half of the fitted maximal effect; % of control where 0% means no effect; nearly all actives have a fitted effect of over 55% in size
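250 cells/well; 23 nL cpd via pin tool; 48 hr, 37 C, 5% CO2; Hoechst 40 min; imager read of total nuclear intensity, ex 405/em 500-530 nm.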
PINK1 expr mod: A Quantitative High throughput Screen to Identify Chemical Modulators of PINK1 Expression. PINK1 immunofluorescence, high-content cytometry, 24 h. Potency, µM (series often up to 76.6 µM), without a hit: top-dose activation (PINK1 increase), usual class: activators. 410,000 tested, 0.2% active; active means well fitted activation curve with a large enough effect; inconclusive means small, poorly fitted or top-dose-only effect; cell line not stated here; further: potency means the concentration at half of the fitted maximal effect; % of control where 0% means no effect; nearly all actives have a fitted effect of over 65% in size
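Fluorescence from anti-PINK1 antibody, together with nuclear and cell stains, was scanned on a laser-scanning cytometer. Before staining, stable-line cells were incubated 24 hours with compounds at 5 concentrations; primary antibody 12 h at 10 degrees C.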
ATXN viability: Viability Counterscreen for Primary qHTS for Inhibitors of ATXN expression | S2 cells (HEK-293 line with an ATXN2-luciferase reporter) viability, CellTiter-Fluor protease fluorescence, 24 h | Potency, µM (highest dose often 56.7 µM), hits mostly cytotoxic | 400,000 tested, 0.49% active; further: potency means the concentration at half of the fitted maximal effect; nearly all actives have a fitted effect of over 40% in size
ATXN2 expr inh: Primary qHTS for Inhibitors of ATXN expression. HEK-293 ATXN2-luciferase reporter, luminescence, 24 h. Potency, µM (top dose mostly 57 µM), for the others: at the highest dose activity change, negative = inhibition, most hits filed as inhibitors. 360,000 tested, 0.72% active; further: potency means the concentration at half of the fitted maximal effect; on the % scale 0 is the no-effect control and ±100 the full control effect; nearly all actives have a fitted effect of over 55% in size
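qHTS (up to 57 uM final) was run with 24 h compound exposure of reporter cells at 37 °C. Each well was multiplexed: SteadyGlo luminescence measured ATXN2-luciferase expression after a fluorogenic Gly-Phe-AFC viability readout (25 uM final).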
An asterisk follows results filed as active; i = inactive; ? = inconclusive; / = no result shown; [ ] = remark or other dose. An excerpt weighted towards active compounds, which were near 7.1% of everything screened. Unless noted, the call rests on the fitted dose curve; in most records, active means well fitted curve in the direction sought with a large enough effect; inconclusive means small, poorly fitted or top-dose-only effect, or another doubt; inactive means no such curve, though single readings can be large; an effect the other way counts as inactive or inconclusive.

SMILES | MCF10A rerep | IL1B secr inh | SW480 rerep | PINK1 expr mod | ATXN viability | ATXN2 expr inh
CC(=O)CC1OC(=O)C(Br)=C1NCc1ccccc1 (centres undefined) | 2.6µM* | -100* | ? | -3%[38.3 µM] | / | ?
O=C(NCCNC1CCC(c2ccccc2)CC1)c1ccc(F)cc1 (centres undefined) | 1% | -70* | 14% | 3% | i | ?
COc1ccc(C(=O)N2CCN(c3nc(C4CC4)nc4sc(C)c(C)c34)CC2)cc1 | ? | -65* | 14% | 21% | i | ?
Cc1cc(C)n(-c2nc3ccccc3c(=O)n2OCC#N)n1 | ? | -96* | 16µM* | 2% | ? | ?
CCC(=O)Nc1c(-c2ccc(C)cc2)nc2ccc(C)cn12 | ? | 8 | -5% | 2% | i | -14%
CC(C)NC(=O)c1ccc(Cn2c(=O)c3cccn3c3cccnc32)cc1 | / | / | / | 2% | / | /
CCC1CN(CCNC(=O)c2ccc(N3CCOCC3)cc2)Cc2cc(OC)ccc2O1 (centres undefined) | / | / | / | 1% | i | /
COCC(=O)Nc1cc(C(=O)NC2C3CC4CC2CC(O)(C4)C3)cc2nc(-c3ccccc3)n(C)c12 (centres undefined) | / | / | / | 0% | i | /
CC(C)(C)c1ccc(C(=O)Nc2onc3c2CCCC3)cc1 | / | / | / | 4% | ? | -34%
COc1ccc(C2CC(c3cccs3)=NN2S(=O)(=O)c2ccc(C)cc2)cc1 (centres undefined) | 14% | -10 | 6% | 1% | i | 14%
Cc1ccc(CCC(=O)Nc2ncc(Cc3cccc(Cl)c3Cl)s2)o1 | ? | 14 | 1.2µM* | 13% | ? | 0%
CC(C)OC(=O)c1c(NC(=O)c2cccs2)sc2c1CCCC2 | 16µM* | -7 | 10% | ? | i | 24%
COc1cc(/C=N/NC(=O)c2ccc(COc3cc(C)ccc3C(C)C)cc2)cc(OC)c1O | ? | -5 | 8% | 1% | i | ?
C[C@@H]1CC=C[C@H]2[C@H]1C(=O)N(Cc1ccccc1)[C@H]2c1ccc2ccccc2c1Br | ? | -75* | 13% | -1% | 28µM* | ?
COC(=O)c1ccc(NC(=O)CSc2ccc(-c3sc(-c4ccccc4)nc3C)nn2)cc1 | / | / | / | 1% | / | /
O=C(OCCN1C(=O)c2cccc3c(N4CCOCC4)ccc(c23)C1=O)c1ccccc1Cl | 1% | -6 | ? | 3% | / | ?
Cn1cc(CN2CCC(n3nccc3NC(=O)c3ccccc3Cl)CC2)cn1 | 2% | 1 | -19% | -1% | i | -3%
CC(C)c1ccc(/C=C/C(=O)N2CCCCCC2)cc1 | 23µM* | 0 | -1% | 2% | i | -4%
Cc1cccc2sc(N(Cc3cccnc3)C(=O)C3COc4ccccc4O3)nc12 (centres undefined) | / | / | / | 8% | / | /
Cc1sc2nc(-c3ccncc3)[nH]c(=O)c2c1-c1ccccc1 | 0% | / | 0% | / | / | /
Cc1ccc(-c2csc3ncnc(Sc4nnc(CN5CCCCCC5=O)o4)c23)cc1 | 15µM* | -98* | ? | -3% | / | 28µM*
Cc1cccc(C)c1Nc1nnc(SCc2nc3ccccc3c(=O)[nH]2)s1 | ? | 29 | ? | ? | i | -23%
CCC1CN(CCNC(=O)c2cscn2)Cc2cc(OC)ccc2O1 (centres undefined) | / | / | / | -1% | i | /
O=C(c1ccccc1)c1c2c(cc3sc4ccccc4[n+]13)-c1cccc3cccc-2c13 | ? | -108* | 8% | ? | 10µM* | ?
O=C(Nc1cccc(C(=O)N2CCN(c3ccc(F)cc3)CC2)c1)c1nsc2ccccc12 | / | / | / | -1% | ? | ?
SMILES | MCF10A rerep | IL1B secr inh | SW480 rerep | PINK1 expr mod | ATXN viability | ATXN2 expr inh
Cc1ccc(/C=N/Nc2nc(N3CCCCC3)nc(N3CCCCC3)n2)o1 | 18% | -29 | 6% | 2% | i | -15%
CNCc1cc(Br)c(OCC(=O)Nc2ccccc2OC)c(OC)c1 | ? | -62* | ? | 3% | ? | -31%
O=C(N/N=C/c1ccc2c(c1)OCO2)c1cc(-c2ccncc2)nc2ccccc12 | 5.8µM* | 26 | 16µM* | 4% | i | -2%
CN(Cc1cccc(F)c1)C(=O)CN1CCN(S(=O)(=O)c2ccc3c(c2)OCCCO3)CC1 | 9% | ? | -10% | -1% | i | -5%
CCOc1ccc(/C=N/NC(=S)NC2CC3CC2C2C=CCC32)cc1 (centres undefined) | 6.5µM* | 7 | 10% | 25% | i | 2%
CCN1CCCC1CNC(=O)c1cnn(-c2nccc(-c3ccccc3OC)n2)c1-c1ccco1 (centres undefined) | / | / | / | 0% | i | /
CCn1c(Sc2ccc([N+](=O)[O-])cn2)nnc1-c1ccco1 | 6.5µM* | -82* | 8% | -2% | i | -16%[11.3 µM]
Nc1c2c(nc3ccccc13)CCCC2 | ? | -18 | ? | 2% | ? | ?
Nc1c(C(=O)NCc2ccco2)c2nc3ccccc3nc2n1CCc1ccc(F)cc1 | ? | -116* | 5.8µM* | 1% | / | -34%
O=C(CSc1nnc(-c2c[nH]c3ccccc23)o1)N(Cc1ccccc1)c1ccc(F)cc1 | 12% | -65* | -8% | 1%[38.3 µM] | ? | ?
O=c1cc(-c2ccccc2F)oc2ccccc12 | 15% | -29 | -1% | -2% | i | 39%
COc1ccc(-n2c(CNc3ccc(C)cc3)nnc2SCC(=O)Nc2nc(-c3ccccc3)cs2)cc1 | 15µM* | 40 | ? | ? | 22µM* | 18µM*
COC(=O)N1C(=O)[C@](c2ccccc2)(C(C)C)N1C(=O)OC | ? | -92* | 0% | 0% | ? | -1%
O=C1C2CC=CCC2C(=O)N1c1n[nH]c(Cc2ccccc2)n1 (centres undefined) | 7.3µM* | 10 | 2% | 3%[38.3 µM] | i | -10%
O=C(O)CCCN1C(=O)/C(=C/C=C/c2ccco2)SC1=S | -12% | ? | -5% | 2% | ? | -32%
Cc1ccc2occ(C(c3nnnn3C3CCCC3)N3CCN(C(=O)c4ccco4)CC3)c(=O)c2c1 (centres undefined) | -8% | -64* | 2% | 3%[38.3 µM] | i | -13%
Cc1ccccc1S(=O)(=O)Cc1ccc(C(=O)N2CCN(c3cccc(C)c3C)CC2)o1 | 2.3µM* | 0 | 4.1µM* | -3% | 18µM* | 13µM*
CCN(CC)c1ccc(/C=N/NC(=O)CCC(=O)NCc2ccccc2)c(O)c1 | ? | 48 | ? | 0% | i | 3.5µM*
